Screening data deposited in PubChem BioAssay by National Center for Advancing Translational Sciences (NCATS).
HepG2 tox – qHTS for Inhibitors of TGF-b: Cytotox Counterscreen. HepG2 CAGA-GFP viability, ATP luminescence, 18 h. Potency, µM (highest dose often 46.1 µM), for the others: at the top dose activity change, negative = cytotoxicity, most hits filed as cytotoxic. 410,000 tested, 0.76% active. AID 588856, 2011
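CellTiter-Glo luminescence gave cytotoxicity after 18 hours at 37 degrees C. The cells were HepG2 CAGA-GFP in 1% FBS DMEM, stimulated with 500 pg/mL TGF-beta after compound addition. %Activity was normalised to no-cell wells (complete cell-killing) and DMSO (no toxicity), and curves were fitted and classified.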
TDP1 cell CPT – qHTS for Inhibitors of human tyrosyl-DNA phosphodiesterase 1 (TDP1): qHTS in cells in presence of CPT | chicken DT40 Tdp1-/-;hTDP1 cells + 20 nM CPT, ATP luminescence, 48 h | Potency, µM (top dose mostly 46.2 µM), without a hit: top-dose activity change, negative = growth inhibition, most hits filed as inhibitors | 420,000 tested, 12% active; further: on the % scale 0 is the no-effect control and ±100 the full control effect; nearly all actives have a fitted effect of over 55% in size
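Chicken DT40 Tdp1-/- cells stably complemented with human TDP1 were seeded at 400 cells/well in medium containing 20 nM camptothecin, exposed to pin-transferred compounds, and grown at 37 °C for at least 48 hr. Viability was read as ATP luminescence.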
TDP1 cell noCPT – qHTS for Inhibitors of human tyrosyl-DNA phosphodiesterase 1 (TDP1): qHTS in cells in absence of CPT | DT40 Tdp1-/- hTDP1 cells, no CPT, ATP luminescence, 48 h | Potency, µM (top dose mostly 46.2 µM), without a hit: top-dose activity change, negative = growth inhibition, actives largely listed as inhibitors | AID 686978, 2013 | 420,000 tested, 15% active; further: on the % scale 0 is the no-effect control and ±100 the full control effect; nearly all actives have a fitted effect of over 55% in size
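Readout: luminescence from CellTiter-Glo after 30 min in the dark at RT. Cells: DT40 Tdp1-/- with stable hTDP1, 400/well. Exposure: compounds alone, ≥48 hr, 37 °C.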
TGFb SMAD3 inh – qHTS for Inhibitors of TGF-b | HepG2 CAGA-GFP TGF-b/SMAD3 reporter, GFP fluorescence, 18 h; TGF-beta stimulated, 500 pg/mL final | Potency, µM (titrated, usually from 46.1 µM), for the others: at the highest dose activity, negative = inhibition, actives largely listed as inhibitors | 410,000 tested, 1.2% active; further: on the % scale 0 is the no-effect control and ±100 the full control effect; nearly all actives have a fitted effect of over 65% in size
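Inhibition of TGF-beta-driven CAGA-GFP reporter expression in HEPG2 cells is measured by cellular GFP fluorescence after 18 h stimulation with 500 pg/mL recombinant TGF-beta in 1% FBS medium at 37 degrees C.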
ATXN2 expr inh – Primary qHTS for Inhibitors of ATXN expression | AID 1745845, 2022 | HEK-293 ATXN2-luciferase reporter, luminescence, 24 h | 360,000 tested, 0.72% active | Potency, µM (series often up to 57 µM), for inactives: top-dose activity change, negative = inhibition, usual class: inhibitors; further: on the % scale 0 is the no-effect control and ±100 the full control effect; nearly all actives have a fitted effect of over 55% in size
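ATXN2-luciferase reporter cells (luciferase flanked by upstream and downstream ATXN2 gene portions) were treated 24 h at 37 °C with compounds at up to 57 uM. SteadyGlo luminescence gave expression; GF-AFC fluorescence gave viability.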
S2 tox – Viability Counterscreen for Primary qHTS for Inhibitors of ATXN expression. 400,000 tested, 0.49% active. Potency, µM (titrated, usually from 56.7 µM), hits mostly cytotoxic. S2 cells (HEK-293 line with an ATXN2-luciferase reporter) viability, CellTiter-Fluor protease fluorescence, 24 h; further: nearly all actives have a fitted effect of over 40% in size
Starred values were filed as active, the others as inactive. The list is a sample of the results. The call rests on the fitted dose curve; in most records, active means well fitted curve in the direction sought with a large enough effect; inconclusive means small, poorly fitted or top-dose-only effect, or another doubt; inactive means no such curve, though single readings can be large; an effect the other way counts as inactive or inconclusive. Potency means the concentration at half of the fitted maximal effect.

`COc1cc2c(cc1OC)CN(c1ccc(C(F)(F)F)cn1)CC2` gave HepG2 tox -12.6%, TDP1 cell CPT inconclusive, TDP1 cell noCPT 16.4µM*, TGFb SMAD3 inh -2.8%, ATXN2 expr inh 9.4% and S2 tox inactive.
Screening O=c1[nH]c(CSc2nnc(COc3ccccc3)n2-c2ccccc2)nc2ccccc12 returned HepG2 tox -16.0%, TDP1 cell CPT -1.3%, TDP1 cell noCPT -29.3%, TGFb SMAD3 inh 2.2%, ATXN2 expr inh 21.4% and S2 tox inactive.
`O=C(NCc1ccccc1F)C(=O)NCC(c1cccs1)S(=O)(=O)c1cccs1` (centres undefined) gave HepG2 tox -10.4%, TDP1 cell CPT -27.1%, TDP1 cell noCPT inconclusive, TGFb SMAD3 inh 10.9%, ATXN2 expr inh -8.9% and S2 tox inconclusive.
Screening Cc1sc2c(c1C)CN(CCN1CCOCC1)CN2C(=O)c1ccccc1 returned HepG2 tox -2.8%, TDP1 cell CPT -15.5%, TDP1 cell noCPT 20.4%, TGFb SMAD3 inh -6.3%, ATXN2 expr inh 1.0% and S2 tox inconclusive.
`Cc1ccc(C)c(C(=O)NC(C)c2ccc(-n3ccnc3)cc2)c1` (centres undefined) gave HepG2 tox -37.1%, TDP1 cell CPT 5.8%, TDP1 cell noCPT -18.7%, TGFb SMAD3 inh 0.0%, ATXN2 expr inh -3.0% and S2 tox inactive.
For COc1ccc2[nH]c(C(=O)O)c(NS(=O)(=O)c3ccc(C)cc3C)c2c1 the results were HepG2 tox 1.9%, TDP1 cell CPT 7.2%, TDP1 cell noCPT 2.5%, TGFb SMAD3 inh 2.0%, ATXN2 expr inh 13.7% and S2 tox inactive.
For O=C(OCc1cc(=O)n2nc(-c3cccs3)sc2n1)c1ccc(Cl)cc1 the results were HepG2 tox -15.7%, TDP1 cell CPT -12.8%, TDP1 cell noCPT -15.9%, TGFb SMAD3 inh -18.3%, ATXN2 expr inh 10.2% and S2 tox inactive.
Cc1ccc(C(=O)N/C(=C\c2ccc(-c3ccccc3[N+](=O)[O-])o2)C(=O)NCCCN2CCOCC2)cc1 was read as HepG2 tox -30.5%, TDP1 cell CPT 20.6µM*, TDP1 cell noCPT inconclusive, TGFb SMAD3 inh inconclusive, ATXN2 expr inh -19.1% and S2 tox inactive.
Screening CCn1c(=O)n(CC2CCC(C(=O)NC(C)C)CC2)c(=O)c2sccc21 (centres undefined) returned HepG2 tox 15.0%, TDP1 cell CPT -2.5%, TDP1 cell noCPT -4.3%, TGFb SMAD3 inh -0.4%, ATXN2 expr inh 8.9% and S2 tox inactive.
Cc1c(C(=O)NCc2ccccc2)oc2ccc(S(=O)(=O)N3CCCC3)cc12 was read as HepG2 tox -30.9%, TDP1 cell CPT inconclusive, TDP1 cell noCPT inconclusive, TGFb SMAD3 inh 0.6%, ATXN2 expr inh -10.1% and S2 tox inactive.
`CCC(C)Cn1c(COc2ccc(OC)cc2)nc2ccccc21` (centres undefined) gave HepG2 tox -14.9%, TDP1 cell CPT inconclusive, TDP1 cell noCPT inconclusive, TGFb SMAD3 inh -22.5%, ATXN2 expr inh -1.2% and S2 tox inactive.
For O=C(CSc1nc2ccccc2c(=O)n1-c1ccccc1)NCC1CCCO1 (centres undefined) the results were HepG2 tox -10.0%, TDP1 cell CPT -26.9%, TDP1 cell noCPT inconclusive, TGFb SMAD3 inh -16.1%, ATXN2 expr inh -31.0% and S2 tox inconclusive.
`CCOc1ccccc1CN1CCNC(=O)C1CC(=O)NCCc1ccccn1` (centres undefined) gave HepG2 tox 0.6%, TDP1 cell CPT -11.9%, TDP1 cell noCPT -4.5%, TGFb SMAD3 inh 34.2%, ATXN2 expr inh 5.0% and S2 tox inactive.
`CN(Cc1ccccc1)C(=O)COC(=O)c1cc([N+](=O)[O-])ccc1N1CCOCC1` gave HepG2 tox -8.0%, TDP1 cell CPT -2.9%, TDP1 cell noCPT inconclusive, TGFb SMAD3 inh inconclusive, ATXN2 expr inh -1.5% and S2 tox inconclusive.
